# In the supplement of paper PMC8728848:
# Many of the other results were omitted from the sample, so the strongest signals are more common in it than they were.
# B1: SUN4 (Saccharomyces cerevisiae), P53616 (protein)
# chain: MGSSHHHHHHSSGLVPRGSHNGSIYGDLADFSGPYEKFEDGTIPCGQFPSGQGVIPISWLDEGGWSGVENTDTSTGGSCKEGSYCSYACQPGMSKTQWPSDQPSDGRSIGGLLCKDGYLYRSNTDTDYLCEWGVDAAYVVSELSNDVAICRTDYPGTENMVIPTYVQAGDSLPLTVVDQDTYYTWQGLKTSAAYYVNNAGISVEDACVWGSSSSGVGNWAPLNFGAGSSDGVAYLSLIPNPNNGNALNFNVKIVAADDSSTVNGECIYENGSFSGGSDGCTVSVTAGKAKFVLYN
# How the values were obtained:
# Test in all cases: glycan array binding signal (z-score within array); higher = stronger binding
# Details in all cases: glycan notation: IUPAC condensed, linker removed; mutation: Q318A
# [1] = biological target: Fuc(a1-2)Gal(b1-3)GalNAc(b1-4)[Neu5Ac(a2-3)]Gal(b1-4)Glc
# Summary of the method: (§1)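 Glycan array binding is given as a within-array Z-score, which can be read as non-binding when negative. The arrays, 3228 of them, came from the Consortium for Functional Glycomics database and were retained only where the protein sequence was available. Z-scores were averaged across arrays of the same protein sequence at different concentrations or buffers and across linkers.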
# [2] = biological target: Fuc(a1-2)Gal(b1-3)GlcNAc(b1-3)[Fuc(a1-2)Gal(b1-3)GlcNAc(b1-6)]GalNAc
# Summary of the method: as §1
# [3] = biological target: Fuc(a1-2)Gal(b1-4)Fuc(a1-3)]GlcNAc(b1-2)Man(a1-3)[Fuc(a1-2)Gal(b1-4)[Fuc(a1-3)]GlcNAc(b1-2)Man(a1-6)]Man(b1-4)GlcNAc(b1-4)GlcNAc
# Summary of the method: as §1
# Fuc(a1-2)Gal(b1-4)GlcNAc = biological target: Fuc(a1-2)Gal(b1-4)GlcNAc
# Summary of the method: as §1
# [4] = biological target: Fuc(a1-2)Gal(b1-4)GlcNAc(b1-2)Man(a1-3)[Fuc(a1-2)Gal(b1-4)GlcNAc(b1-2)Man(a1-6)]Man(b1-4)GlcNAc(b1-4)GlcNAc
# Summary of the method: as §1
# [5] = biological target: Fuc(a1-2)Gal(b1-4)GlcNAc(b1-3)Gal(b1-4)GlcNAc(b1-2)Man(a1-3)[Fuc(a1-2)Gal(b1-4)GlcNAc(b1-3)Gal(b1-4)GlcNAc(b1-2)Man(a1-6)]Man(b1-4)GlcNAc(b1-4)GlcNAc
# Summary of the method: as §1
# [6] = biological target: Fuc(a1-2)[Gal(a1-3)]Gal(b1-4)GlcNAc(b1-2)Man(a1-3)[Fuc(a1-2)[Gal(a1-3)]Gal(b1-4)GlcNAc(b1-2)Man(a1-6)]Man(b1-4)GlcNAc(b1-4)GlcNAc
# Summary of the method: as §1
# [7] = biological target: Fuc(a1-2)[GalNAc(a1-3)]Gal(b1-4)GlcNAc(b1-2)Man
# Summary of the method: as §1
# [8] = biological target: Fuc(a1-2)[GalNAc(a1-3)]Gal(b1-4)GlcNAc(b1-3)Gal(b1-4)GlcNAc
# Summary of the method: as §1
# [9] = biological target: Fuc(a1-2)[GalNAc(a1-3)]Gal(b1-4)GlcNAc(b1-3)GalNAc
# Summary of the method: as §1
# [10] = biological target: Fuc(a1-3)[Gal(b1-4)]GlcNAc6S
# Summary of the method: as §1
# Gal(a1-3)Gal(b1-4)GlcNAc = biological target: Gal(a1-3)Gal(b1-4)GlcNAc
# Summary of the method: as §1
# Gal(a1-4)Gal(b1-4)Glc = biological target: Gal(a1-4)Gal(b1-4)Glc
# Summary of the method: as §1
# [11] = biological target: Gal(b1-3)GalNAc(b1-4)Gal(b1-4)Glc
# Summary of the method: as §1
# [12] = biological target: Gal(b1-3)GlcNAc(b1-3)Gal(b1-4)GlcNAc(b1-3)Gal(b1-4)GlcNAc(b1-2)[Gal(b1-3)GlcNAc(b1-3)Gal(b1-4)GlcNAc(b1-3)Gal(b1-4)GlcNAc(b1-6)]Man(a1-6)[Gal(b1-3)GlcNAc(b1-3)Gal(b1-4)GlcNAc(b1-3)Gal(b1-4)GlcNAc(b1-2)Man(a1-3)]Man(b1-4)GlcNAc(b1-4)[Fuc(a1-6)]GlcNAc
# Summary of the method: as §1
# [13] = biological target: Gal(b1-3)GlcNAc(b1-6)Gal(b1-4)GlcNAc
# Summary of the method: as §1
# [14] = biological target: Gal(b1-3)GlcNAc(b1-6)[Gal(b1-3)]GalNAc
# Summary of the method: as §1
# Gal(b1-4)Gal = biological target: Gal(b1-4)Gal
# Summary of the method: as §1
# Gal(b1-4)GlcNAc(b1-2)Man = biological target: Gal(b1-4)GlcNAc(b1-2)Man
# Summary of the method: as §1
# [15] = biological target: Gal(b1-4)GlcNAc(b1-2)Man(a1-3)[Gal(b1-4)GlcNAc(b1-2)Man(a1-6)][GlcNAc(b1-4)]Man(b1-4)GlcNAc(b1-4)[Fuc(a1-6)]GlcNAc
# Summary of the method: as §1
# [16] = biological target: Gal(b1-4)GlcNAc(b1-3)Gal(b1-4)GlcNAc(b1-3)Gal(b1-4)GlcNAc(b1-2)[Gal(b1-4)GlcNAc(b1-3)Gal(b1-4)GlcNAc(b1-3)Gal(b1-4)GlcNAc(b1-6)]Man(a1-6)[Gal(b1-4)GlcNAc(b1-3)Gal(b1-4)GlcNAc(b1-3)Gal(b1-4)GlcNAc(b1-2)Man(a1-3)]Man(b1-4)GlcNAc(b1-4)[Fuc(a1-6)]GlcNAc
# Summary of the method: as §1
# [17] = biological target: Gal(b1-4)GlcNAc(b1-3)Gal(b1-4)GlcNAc(b1-3)Gal(b1-4)GlcNAc(b1-3)Gal(b1-4)GlcNAc(b1-3)Gal(b1-4)GlcNAc(b1-2)Man(a1-3)[Gal(b1-4)GlcNAc(b1-3)Gal(b1-4)GlcNAc(b1-3)Gal(b1-4)GlcNAc(b1-3)Gal(b1-4)GlcNAc(b1-3)Gal(b1-4)GlcNAc(b1-2)Man(a1-6)]Man(b1-4)GlcNAc(b1-4)[Fuc(a1-6)]GlcNAc
# Summary of the method: as §1
# GalNAc(a1-3)GalNAc = biological target: GalNAc(a1-3)GalNAc
# Summary of the method: as §1
# GalNAc(b1-4)Gal(b1-4)Glc = biological target: GalNAc(b1-4)Gal(b1-4)Glc
# Summary of the method: as §1
# GalNAc(b1-4)GlcNAc = biological target: GalNAc(b1-4)GlcNAc
# Summary of the method: as §1
# [18] = biological target: Glc(a1-6)Glc(a1-6)Glc(a1-6)Glc
# Summary of the method: as §1
# [19] = biological target: GlcNAc(b1-2)Man(a1-3)[GlcNAc(b1-2)Man(a1-6)]Man(b1-4)GlcNAc(b1-4)GlcNAc
# Summary of the method: as §1
# [20] = biological target: GlcNAc(b1-2)[GlcNAc(b1-6)]Man(a1-6)[GlcNAc(b1-2)Man(a1-3)]Man(b1-4)GlcNAc(b1-4)[Fuc(a1-6)]GlcNAc
# Summary of the method: as §1
# [21] = biological target: GlcNAc(b1-3)Gal(b1-4)GlcNAc(b1-6)[GlcNAc(b1-3)Gal(b1-3)]GalNAc
# Summary of the method: as §1
# [22] = biological target: GlcNAc(b1-4)GlcNAc(b1-4)GlcNAc
# Summary of the method: as §1
binder,measurement,setting,value
B1,glycan array binding signal (z-score),[1],-0.245
same,glycan array binding signal (z-score),[2],0.442
same,glycan array binding signal (z-score),[3],2.65
same,glycan array binding signal (z-score),Fuc(a1-2)Gal(b1-4)GlcNAc,-0.67
same,glycan array binding signal (z-score),[4],-0.18
same,glycan array binding signal (z-score),[5],1.88
same,glycan array binding signal (z-score),[6],-0.077
same,glycan array binding signal (z-score),[7],-0.198
same,glycan array binding signal (z-score),[8],0.152
same,glycan array binding signal (z-score),[9],0.641
same,glycan array binding signal (z-score),[10],0.316
same,glycan array binding signal (z-score),Gal(a1-3)Gal(b1-4)GlcNAc,-0.246
same,glycan array binding signal (z-score),Gal(a1-4)Gal(b1-4)Glc,2.25
same,glycan array binding signal (z-score),[11],-0.46
same,glycan array binding signal (z-score),[12],2.21
same,glycan array binding signal (z-score),[13],-0.212
same,glycan array binding signal (z-score),[14],-0.256
same,glycan array binding signal (z-score),Gal(b1-4)Gal,-0.573
same,glycan array binding signal (z-score),Gal(b1-4)GlcNAc(b1-2)Man,0.857
same,glycan array binding signal (z-score),[15],-0.281
same,glycan array binding signal (z-score),[16],1.61
same,glycan array binding signal (z-score),[17],2.04
same,glycan array binding signal (z-score),GalNAc(a1-3)GalNAc,-1.37
same,glycan array binding signal (z-score),GalNAc(b1-4)Gal(b1-4)Glc,1.66
same,glycan array binding signal (z-score),GalNAc(b1-4)GlcNAc,0.304
same,glycan array binding signal (z-score),[18],0.21
same,glycan array binding signal (z-score),[19],-0.045
same,glycan array binding signal (z-score),[20],2.54
same,glycan array binding signal (z-score),[21],0.161
same,glycan array binding signal (z-score),[22],0.057
